# Test results published in PubChem BioAssay (NCI).
# “And” between values parts separate entries of the source, which are not always exact repeats. Identical values can stand only once. About 83,000 compounds went through this panel and 20% of them were active in at least one assay; those are over-represented in the sample as a whole.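 For each line, cells grew in 96-well plates with the test compound present at a single concentration for 48 hours.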 A structure can be active in one record and inactive in another. The source made the active and inactive calls. The calls were made as follows: active = growth percent below 10; inactive = the rest.
# Assays:
# Test in all cases: NCI-60 one-dose screen, 48 h (100 = growth as untreated, 0 = no growth, -100 = all killed)
# Details in all cases: 10 µM unless noted
# [1] = system: NCI-H23 lung
# [2] = system: NCI-H322M lung
# [3] = system: HOP-62 NSCLC
# [4] = system: NCI-H460 lung
# [5] = system: HOP-92 NSCLC
# [6] = system: NCI-H522 lung
# [7] = system: A549/ATCC NSCLC
# [8] = system: 786-0 renal
# [9] = system: COLO 205 colon
# [10] = system: NCI-H226 lung
Compound,growth [1],growth [2],growth [3],growth [4],growth [5],growth [6],growth [7],growth [8],growth [9],growth [10]
Cc1onc(-c2ccccc2)c1C(=O)N/N=C/c1cc(Cl)cc(Cl)c1O,53.2% (inactive),16% (inactive),39.3% (inactive),22.7% (inactive),49.3% (inactive),28.7% (inactive),21.9% (inactive),27.4% (inactive),16.9% (inactive),–
CCC[CH2][Sn]1([CH2]CCC)[O]C2C(CO)OC(n3ccc(N)nc3=O)C2[O]1 (stereo unspecified),-42.1% (active),–,22.7% (inactive),–,-56.3% (active),-78.9% (active),68.1% (inactive),-89.9% (active),-79.4% (active),-93.9% (active)
O=C(Nc1ccc(Cl)c(Cl)c1)Nc1ccccc1O,64.9% (inactive),–,88.8% (inactive),79.5% (inactive),–,26.8% (inactive),37.2% (inactive),99.6% (inactive),85.3% (inactive),96.9% (inactive)
CC(C)=CCCC(C)C1=C(O)C(=O)C(C)=CC1=O (stereo unspecified),97% (inactive),–,125% (inactive),124% (inactive),–,-55.5% (active),110% (inactive),93.2% (inactive),50.3% (inactive),94.8% (inactive)
CC[n+]1ccc(Nc2ccc(NC(=O)c3ccc(Nc4cc[n+](CC)c5ccc([N+](=O)[O-])cc45)cc3)cc2)cc1,81.8% (inactive),–,92.8% (inactive),77% (inactive),–,65.7% (inactive),66.1% (inactive),101% (inactive),69.8% (inactive),92.8% (inactive)
CCN(CC)CCNC(Cc1ccccc1)c1ccc(OCc2ccccc2)cc1 (stereo unspecified),–,–,92.8% (inactive),65.1% (inactive),6.39% (active),73.6% (inactive),69.6% (inactive),57.4% (inactive),54.2% (inactive),88.2% (inactive)
COc1cc(NCc2ccc3nc(N)nc(N)c3c2C)cc(OC)c1OC (tested in a mixture with another compound),16.1% (inactive),–,–,14.1% (inactive),–,22.3% (inactive),36.9% (inactive),15.5% (inactive),40.2% (inactive),47.5% (inactive)
CC(C)(C)c1ccc(CCO)cc1,97.5% (inactive),–,97.5% (inactive),–,100% (inactive),85.4% (inactive),103% (inactive),98.2% (inactive),110% (inactive),91.8% (inactive)
O=[n+]1c2ccccc2n([O-])c2cc(Cl)ccc21,91.3% (inactive),98.5% (inactive),77.4% (inactive),42.7% (inactive),–,72% (inactive),–,32.1% (inactive),76.5% (inactive),–
COC(=O)C(=[N+]=[N-])C(=O)c1ccc([N+](=O)[O-])o1,77.6% (inactive),103% (inactive),89.7% (inactive),94% (inactive),83.1% (inactive),-61.8% (active),65.2% (inactive),107% (inactive),23% (inactive),–
CC(=O)N1CC(=O)NC1=S,98.3% (inactive),–,97.7% (inactive),103% (inactive),102% (inactive),92.2% (inactive),94.9% (inactive),102% (inactive),–,–
CC(CSc1n[nH]c(=S)s1)c1ccccc1 (stereo unspecified),106% (inactive),118% (inactive),108% (inactive),–,101% (inactive),79.3% (inactive),103% (inactive),111% (inactive),105% (inactive),–
Cc1ccc(N2C(=O)C=CC2=O)cc1,106% (inactive),–,107% (inactive),–,82.9% (inactive),74.8% (inactive),92% (inactive),99.1% (inactive),83.6% (inactive),90.9% (inactive)
COc1cccc2c1C(=O)c1c(O)c3c(c(O)c1C2=O)C[C@@](O)(C(=O)CO)C[C@@H]3OC1CC(OC(C)=O)C(OC(C)=O)C(C)O1 (stereo partly specified),–,-12.8% (active),–,-56.2% (active),-28.9% (active),-34% (active),–,-17.3% (active),-6.8% (active),-73.3% (active)
Clc1ccccc1C(c1ccccc1)(c1ccccc1)n1ccnc1,41.9% (inactive),–,34.3% (inactive),51.4% (inactive),19.7% (inactive),28.1% (inactive),–,48.3% (inactive),24% (inactive),29.2% (inactive)
CN(C)c1ccc(/C=C/c2nccc3ccccc23)cc1,81.9% (inactive),–,87.9% (inactive),–,68.2% (inactive),–,85.6% (inactive),103% (inactive),91.4% (inactive),71.6% (inactive)
CC1(C)OC2C(COC(c3ccccc3)(c3ccccc3)c3ccccc3)OC(c3c[nH]c4c(N)ncnc34)C2O1 (stereo unspecified),62.9% (inactive),–,–,41.1% (inactive),59.5% (inactive),55.9% (inactive),44.7% (inactive),62.8% (inactive),68.3% (inactive),72.9% (inactive)
CCOC(=O)NC(/C=C/c1ccccc1)NC(=O)OCC,102% (inactive),–,–,108% (inactive),108% (inactive),100% (inactive),95.7% (inactive),103% (inactive),112% (inactive),102% (inactive)
CCCCCCCCCCCCCCCc1ccc(C(=O)C[n+]2ccccc2)cc1,-62% (active),–,–,-80.6% (active),-87.1% (active),-90.2% (active),-95% (active),–,-90.5% (active),-6.49% (active)
O=C1C=C(Cl)C(=O)c2ccccc21,99.6% (inactive),88.8% (inactive),84.5% (inactive),101% (inactive),–,11% (inactive),–,110% (inactive),93.2% (inactive),–
O=C1Nc2ccc(Br)cc2C1=O,97.5% (inactive),–,100% (inactive),102% (inactive),103% (inactive),99.8% (inactive),–,109% (inactive),106% (inactive),93.3% (inactive)
O=C(O)c1ccc2c(c1)C(=O)c1ccccc1C2=O,103% (inactive),–,90.9% (inactive),105% (inactive),93.9% (inactive),98.6% (inactive),–,103% (inactive),100% (inactive),92% (inactive)
CCCCC(CCc1ccc([N+](=O)[O-])cc1)(C(C)=O)C(=O)OCC (stereo unspecified),95.7% (inactive),–,102% (inactive),105% (inactive),91.5% (inactive),104% (inactive),–,98.2% (inactive),111% (inactive),89.7% (inactive)
OC(c1cc(-c2ccc(C(F)(F)F)cc2)nc(C(F)(F)F)c1)C1CCCCN1 (stereo unspecified),23.4% (inactive) and -44.7% (active) and 62.5% (inactive),–,–,-77.9% (active) and -77.2% (active) and -47.9% (active),-18.8% (active) and -58.7% (active) and 36.3% (inactive),-67.2% (active) and -80.1% (active) and 9.35% (active),-43% (active) and -44.5% (active) and 35.6% (inactive),-48.8% (active) and -82.2% (active) and 27% (inactive),-90.1% (active) and -85.4% (active) and -79.8% (active),-7.1% (active) and -6.47% (active) and 43.1% (inactive)
O=C(c1ccccc1)c1ccc(O)c2ncccc12,19.9% (inactive),–,–,13.7% (inactive),49.6% (inactive),–,30.2% (inactive),31.6% (inactive),104% (inactive),29.3% (inactive)
NNc1cccc([N+](=O)[O-])c1,–,89% (inactive),–,–,122% (inactive),61.4% (inactive),96.7% (inactive),86.4% (inactive),110% (inactive),103% (inactive)
CC(C)c1ccc(C(=O)OC2CCCC2)cc1,100% (inactive),99.2% (inactive),–,105% (inactive),80.2% (inactive),103% (inactive),117% (inactive),107% (inactive),103% (inactive),–
Oc1ccccc1N=Cc1ccccc1,64.2% (inactive),–,99.1% (inactive),–,102% (inactive),81.1% (inactive),98.2% (inactive),–,125% (inactive),86.3% (inactive)
